This is an account of results in PubChem BioAssay (NCI).

The panel holds about 83,000 compounds, 20% with a hit somewhere; the sample as a whole holds those more often.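 Negative percent growth values reflect cell death: -40 means 40% of the cells present at the start died, and -100 means all died.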 A number with no mark means an inactive call. Calls of active or inactive are those of the source. The calls were made as follows: active = growth percent below 10; inactive = the rest.

Common to all, as to experiment: NCI-60 one-dose screen, 48 h (100 = growth as untreated, 0 = no growth, -100 = all killed)
One assay concerns SR leukemia. The following applies: 10 µM unless noted.
The test system of the next assay is RPMI-8226 leukemia. The conditions noted are these: 10 µM unless noted.
The next assay has as its system OVCAR-8 ovarian. The following applies: 10 µM unless noted.
The test system of a further assay is OVCAR-5 ovarian. The conditions noted are these: 10 µM unless noted.
For another assay, the system named is OVCAR-4 ovarian. The conditions noted are these: 10 µM unless noted.
The test system of a further assay is SK-OV-3 ovarian. The following applies: 10 µM unless noted.
The next assay has as its system IGROV1 ovarian. The conditions noted are these: 10 µM unless noted.
For the next assay, the system named is OVCAR-3 ovarian. The conditions noted are these: 10 µM unless noted.
The test system of another assay is HS 578T breast. The conditions noted are these: 10 µM.
The subject of a further assay is NCI/ADR-RES ovarian. The following applies: 10 µM unless noted.
Another assay relates to T-47D breast. The following applies: 10 µM unless noted.
For the next assay, the system named is BT-549 breast. The following applies: 10 µM unless noted.
The test system of the next assay is MDA-MB-435 melanoma. The following applies: 10 µM unless noted.
Another assay has as its system SW-620 colon. The following applies: 10 µM unless noted.
The next assay relates to MCF7 breast. The conditions noted are these: 10 µM unless noted.
Another assay concerns HCT-116 colon. The conditions noted are these: 10 µM unless noted.
The next assay deals with HCC-2998 colon. The conditions noted are these: 10 µM unless noted.
The next assay concerns KM12 colon. The following applies: 10 µM unless noted.

`COc1ccc(/C=C2\Cc3c(Br)cccc3C2=O)c(OC)c1`: the growth with SR leukemia was 52.2%; in the assay with RPMI-8226 leukemia, 60.9%; with OVCAR-8 ovarian, 80.8%; in the assay on OVCAR-5 ovarian, 85.3%; in the assay with OVCAR-4 ovarian, 72.1%; in the assay with SK-OV-3 ovarian, 80.8%. The growth was 74.1% in the assay on IGROV1 ovarian; 67.2% in the assay with OVCAR-3 ovarian; 80.5% with HS 578T breast; 50.1% in the assay with NCI/ADR-RES ovarian; 77.3% in the assay on T-47D breast; 69.6% in the assay on BT-549 breast. Also, the growth with MDA-MB-435 melanoma was 7.83% (active); with SW-620 colon it was 43.2%; with MCF7 breast, 55.6%; in the assay on HCT-116 colon, 15%; in the assay with HCC-2998 colon it was 84.1%; in the assay with KM12 colon, 46.8%.

In the case of `Nc1nonc1-c1nc2ccccc2n1Cc1ccc(F)cc1`, the growth in the assay on SR leukemia is 22.3%; with RPMI-8226 leukemia it was 64.4%; in the assay with OVCAR-8 ovarian, 76.7%; in the assay with OVCAR-5 ovarian it was 80.4%; in the assay on OVCAR-4 ovarian it was 66.9%; in the assay with SK-OV-3 ovarian it was 54.4%. For the same compound, the growth in the assay on IGROV1 ovarian was 48.7%; in the assay with OVCAR-3 ovarian, 48.5%; with HS 578T breast, 53.6%; in the assay on NCI/ADR-RES ovarian, 36.8%; in the assay with T-47D breast, 61.3%; in the assay with BT-549 breast, 58%. The growth with MDA-MB-435 melanoma was -39.6% (active); in the assay with SW-620 colon, 24.7%; in the assay on MCF7 breast it was 28.4%; with HCT-116 colon, 30.4%; with HCC-2998 colon, 58.8%; in the assay on KM12 colon, 30.5%.

Take `Cc1ccc2cc3c(NC(=O)c4cccnc4)nn(C)c3nc2c1`: the growth was 95.8% with SR leukemia; 76.3% with RPMI-8226 leukemia; 94.6% in the assay on OVCAR-8 ovarian; 102% in the assay with OVCAR-5 ovarian; 97.1% with OVCAR-4 ovarian; 94.2% in the assay with SK-OV-3 ovarian. The growth is 80.6% in the assay on IGROV1 ovarian; 91.1% in the assay with OVCAR-3 ovarian; 96% in the assay with HS 578T breast; 95% in the assay on NCI/ADR-RES ovarian; 69.6% in the assay on T-47D breast; 97.4% in the assay on BT-549 breast. The growth was 95.5% in the assay with MDA-MB-435 melanoma; 92.5% in the assay on SW-620 colon; 81.6% with MCF7 breast; 86.2% with HCT-116 colon; 91% with HCC-2998 colon; 85.6% with KM12 colon.

In the case of `O=C(Nc1ccccc1Cl)Oc1ccc2ccccc2c1`, the growth with SR leukemia was 71.1%; in the assay with RPMI-8226 leukemia it was 97.8%; in the assay with OVCAR-8 ovarian, 84.1%; with OVCAR-5 ovarian, 89%; in the assay on OVCAR-4 ovarian it was 101%; in the assay with SK-OV-3 ovarian, 93.5%. Also, the growth in the assay with IGROV1 ovarian was 77.9%; in the assay on OVCAR-3 ovarian, 96.6%; with HS 578T breast, 115%; with NCI/ADR-RES ovarian, 101%; in the assay with T-47D breast it was 88.5%; in the assay with BT-549 breast, 133%. For the same compound, the growth is 105% with MDA-MB-435 melanoma; 103% in the assay with SW-620 colon; 84.4% in the assay on MCF7 breast; 95.3% in the assay on HCT-116 colon; 95.1% in the assay with HCC-2998 colon; 95.9% in the assay with KM12 colon.

As to `COc1cc2nccc(Oc3ccc(NC(=O)C4(C(=O)Nc5ccc(F)cc5)CC4)cc3)c2cc1Oc1ccc(N)cn1`, the growth was 11.9% in the assay with SR leukemia; 48.5% in the assay on RPMI-8226 leukemia; 47.1% with OVCAR-8 ovarian; 40% in the assay on OVCAR-5 ovarian; 29.9% in the assay with OVCAR-4 ovarian; 61.3% in the assay on SK-OV-3 ovarian. The growth in the assay on IGROV1 ovarian is -24.1% (active); in the assay on OVCAR-3 ovarian it was 49.9%; in the assay on HS 578T breast, 7.33% (active); in the assay with NCI/ADR-RES ovarian it was 73.8%; in the assay on T-47D breast it was 5.99% (active); in the assay with BT-549 breast, 61.9%. Also, the growth with MDA-MB-435 melanoma is 3.34% (active); in the assay with SW-620 colon, 36.8%; in the assay with MCF7 breast it was 9.52% (active); with HCT-116 colon, 40.7%; with HCC-2998 colon, 72%; with KM12 colon, 3.7% (active).

As to `COc1ccc(/C(=C\c2ccc3c(c2)OCO3)C(=O)Nc2nc3ccc(F)cc3s2)cc1OC`, the growth in the assay with SR leukemia is 92.5%; with RPMI-8226 leukemia, 102%; in the assay on OVCAR-8 ovarian, 110%; in the assay on OVCAR-5 ovarian, 104%; in the assay on OVCAR-4 ovarian, 93.8%; with SK-OV-3 ovarian it was 100%. For the same compound, the growth with IGROV1 ovarian was 95.8%; in the assay on OVCAR-3 ovarian, 90.7%; with HS 578T breast it was 104%; with NCI/ADR-RES ovarian, 123%; in the assay with T-47D breast, 101%; in the assay with BT-549 breast, 97.1%. Besides, the growth with MDA-MB-435 melanoma is 99.8%; in the assay on SW-620 colon, 104%; with MCF7 breast it was 94.9%; in the assay on HCT-116 colon, 97.7%; in the assay with HCC-2998 colon, 109%; in the assay with KM12 colon it was 96.3%.

Regarding `C=C(C)[C@@H]1CC[C@]2(C)[C@H](CC=C3[C@@H]4C[C@](C)(C(=O)N5CCN(C)CC5)CC[C@]4(C)CC[C@]32C)[C@@]1(C)CCC#N`, the growth in the assay with SR leukemia is 39.4%; with RPMI-8226 leukemia, 32%; in the assay on OVCAR-8 ovarian, 74.7%; in the assay on OVCAR-5 ovarian, 88.2%; in the assay with OVCAR-4 ovarian, 62.9%; with SK-OV-3 ovarian it was 63.3%. Further, the growth is 76.4% in the assay with IGROV1 ovarian; 55.3% with OVCAR-3 ovarian; 81.4% in the assay with HS 578T breast; 75.6% with NCI/ADR-RES ovarian; 42.4% in the assay with T-47D breast; 56.6% with BT-549 breast. Also, the growth in the assay with MDA-MB-435 melanoma is 51.3%; in the assay with SW-620 colon, 57.1%; with MCF7 breast, 34.1%; in the assay on HCT-116 colon it was 26.7%; in the assay on HCC-2998 colon, 70.6%; with KM12 colon, 53.6%.

Consider `CC(CN1CCN(C)CC1)CN1c2ccccc2Sc2ccc(C(F)(F)F)cc21` (centres undefined), for which the growth with SR leukemia was -23.2% (active); in the assay with RPMI-8226 leukemia, 71.3%; with OVCAR-8 ovarian it was 71.9%; in the assay on OVCAR-5 ovarian, 68%; in the assay with OVCAR-4 ovarian, 54.5%; in the assay with SK-OV-3 ovarian it was 92.4%. The growth was 10.9% with IGROV1 ovarian; 42.9% with OVCAR-3 ovarian; 60.7% with HS 578T breast; 52.8% in the assay on NCI/ADR-RES ovarian; 63.4% in the assay with T-47D breast; 61.4% with BT-549 breast. Further, the growth was 27.3% in the assay on MDA-MB-435 melanoma; 22.6% in the assay on SW-620 colon; 46.4% in the assay with MCF7 breast; 21.6% in the assay on HCT-116 colon; -16.7% (active) in the assay with HCC-2998 colon; 31.2% in the assay on KM12 colon.
